# Laboratory results as given in article PMC7862700, “An all-to-all approach to the identification of sequence-specific readers for epigenetic DNA modifications on cytosine”.
# Legend:
# Assay in all cases: DAPPL (digital affinity profiling via proximity ligation, sequencing); 10 mM Tris-HCl pH 7.5, 50 mM NaCl, 1 mM DTT, 4% glycerol, room temperature, 30 min; GST-TFs on glutathione beads, 16-mer random dsDNA library, 0.1% formaldehyde crosslink after washing; high values mean tight binding
# FEV = molecular target: T1, FEV (Homo sapiens, UniProt Q99581 1-238); conditions: protein: recombinant; tags: N-terminal GST; dsDNA, one strand shown
# T1 sequence: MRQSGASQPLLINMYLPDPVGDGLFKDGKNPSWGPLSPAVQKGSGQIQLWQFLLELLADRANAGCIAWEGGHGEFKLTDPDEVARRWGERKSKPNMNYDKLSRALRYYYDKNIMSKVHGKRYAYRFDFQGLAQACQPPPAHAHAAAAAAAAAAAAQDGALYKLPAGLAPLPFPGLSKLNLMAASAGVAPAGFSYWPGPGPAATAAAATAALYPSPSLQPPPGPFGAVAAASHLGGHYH
# Outline: (§1)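 Each value of binding signal is a hexamer's read frequency for a factor divided by the same hexamer's frequency in the tag-only sample. Barcoded, bead-captured GST fusions of human transcription factors made in yeast were pooled with that sample and incubated with 200 nmole of a random double-stranded 16-mer DNA library in Tris/NaCl/DTT/glycerol buffer at room temperature for 30 min. Washing, 0.1% formaldehyde crosslinking, proximity ligation, PCR and Illumina NextSeq500 sequencing followed.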
# ETV5 = ETV5 (Homo sapiens, UniProt P41161 1-510); conditions: protein: recombinant; tags: N-terminal GST; dsDNA, one strand shown
# Outline: as §1
# HSF1 = HSF1 (Homo sapiens, UniProt Q00613 1-529); conditions: protein: recombinant; tags: N-terminal GST; chain copies: 3; dsDNA, one strand shown
# Outline: as §1
# SPIC = molecular target: T2, SPIC (Homo sapiens, UniProt Q8N5J4 1-248); conditions: protein: recombinant; tags: N-terminal GST; dsDNA, one strand shown
# T2 sequence: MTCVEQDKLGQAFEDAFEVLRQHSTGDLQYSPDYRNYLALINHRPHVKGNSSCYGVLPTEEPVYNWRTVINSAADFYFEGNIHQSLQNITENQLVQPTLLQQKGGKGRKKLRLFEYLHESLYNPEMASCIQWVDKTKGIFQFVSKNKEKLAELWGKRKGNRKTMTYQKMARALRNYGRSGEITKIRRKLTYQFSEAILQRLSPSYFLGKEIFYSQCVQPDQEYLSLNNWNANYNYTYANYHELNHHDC
# Outline: as §1
# ELF4 = ELF4 (Homo sapiens, UniProt Q99607 1-663); conditions: protein: recombinant; tags: N-terminal GST; dsDNA, one strand shown
# Outline: as §1
# ELK4 = molecular target: T3, ELK4 (Homo sapiens, UniProt P28324-2 1-405); conditions: protein: recombinant; tags: N-terminal GST; dsDNA, one strand shown
# T3 sequence: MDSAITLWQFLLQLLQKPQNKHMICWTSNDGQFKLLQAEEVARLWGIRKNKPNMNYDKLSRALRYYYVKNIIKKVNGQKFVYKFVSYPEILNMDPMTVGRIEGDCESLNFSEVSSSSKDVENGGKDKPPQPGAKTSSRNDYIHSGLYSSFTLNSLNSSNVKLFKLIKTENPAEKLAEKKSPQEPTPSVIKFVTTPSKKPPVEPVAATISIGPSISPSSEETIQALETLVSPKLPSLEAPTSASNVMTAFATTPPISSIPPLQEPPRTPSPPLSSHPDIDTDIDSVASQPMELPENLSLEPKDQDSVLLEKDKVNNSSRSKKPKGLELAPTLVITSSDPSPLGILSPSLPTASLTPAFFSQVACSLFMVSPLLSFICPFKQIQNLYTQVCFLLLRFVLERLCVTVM
# Outline: as §1
# ETV2 = molecular target: T4, ETV2 (Homo sapiens, UniProt O00321 1-342); conditions: protein: recombinant; tags: N-terminal GST; dsDNA, one strand shown
# T4 sequence: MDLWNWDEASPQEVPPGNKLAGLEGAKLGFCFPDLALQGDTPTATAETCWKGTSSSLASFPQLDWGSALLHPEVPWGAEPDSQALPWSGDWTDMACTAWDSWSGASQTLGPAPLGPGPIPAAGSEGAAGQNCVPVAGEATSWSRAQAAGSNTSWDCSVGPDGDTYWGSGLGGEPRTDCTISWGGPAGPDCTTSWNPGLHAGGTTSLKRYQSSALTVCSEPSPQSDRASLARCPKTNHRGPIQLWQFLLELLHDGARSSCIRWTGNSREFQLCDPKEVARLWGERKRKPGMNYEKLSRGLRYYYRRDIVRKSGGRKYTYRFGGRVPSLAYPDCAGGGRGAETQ
# Outline: as §1
# ELF3 = molecular target: T5, ELF3 (Homo sapiens, UniProt P78545 1-371); conditions: protein: recombinant; tags: N-terminal GST; dsDNA, one strand shown
# T5 sequence: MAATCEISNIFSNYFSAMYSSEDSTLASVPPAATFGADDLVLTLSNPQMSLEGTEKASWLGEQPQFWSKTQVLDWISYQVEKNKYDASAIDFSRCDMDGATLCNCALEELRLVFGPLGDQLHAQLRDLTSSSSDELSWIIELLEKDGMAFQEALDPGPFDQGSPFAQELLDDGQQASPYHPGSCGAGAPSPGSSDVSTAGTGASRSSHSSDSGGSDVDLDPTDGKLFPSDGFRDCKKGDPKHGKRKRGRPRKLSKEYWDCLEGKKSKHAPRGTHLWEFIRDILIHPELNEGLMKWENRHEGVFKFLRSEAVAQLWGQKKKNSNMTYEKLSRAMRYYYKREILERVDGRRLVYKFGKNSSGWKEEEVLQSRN
# Outline: as §1
# CRX = CRX (Homo sapiens, UniProt O43186 1-299); conditions: protein: recombinant; tags: N-terminal GST; dsDNA, one strand shown
# Outline: as §1
# ETV1 = ETV1 (Homo sapiens, UniProt P50549 1-477); conditions: protein: recombinant; tags: N-terminal GST; dsDNA, one strand shown
# Outline: as §1
# ERF = molecular target: T6, ERF (Homo sapiens, UniProt P50548 1-548); conditions: protein: recombinant; tags: N-terminal GST; dsDNA, one strand shown
# T6 sequence: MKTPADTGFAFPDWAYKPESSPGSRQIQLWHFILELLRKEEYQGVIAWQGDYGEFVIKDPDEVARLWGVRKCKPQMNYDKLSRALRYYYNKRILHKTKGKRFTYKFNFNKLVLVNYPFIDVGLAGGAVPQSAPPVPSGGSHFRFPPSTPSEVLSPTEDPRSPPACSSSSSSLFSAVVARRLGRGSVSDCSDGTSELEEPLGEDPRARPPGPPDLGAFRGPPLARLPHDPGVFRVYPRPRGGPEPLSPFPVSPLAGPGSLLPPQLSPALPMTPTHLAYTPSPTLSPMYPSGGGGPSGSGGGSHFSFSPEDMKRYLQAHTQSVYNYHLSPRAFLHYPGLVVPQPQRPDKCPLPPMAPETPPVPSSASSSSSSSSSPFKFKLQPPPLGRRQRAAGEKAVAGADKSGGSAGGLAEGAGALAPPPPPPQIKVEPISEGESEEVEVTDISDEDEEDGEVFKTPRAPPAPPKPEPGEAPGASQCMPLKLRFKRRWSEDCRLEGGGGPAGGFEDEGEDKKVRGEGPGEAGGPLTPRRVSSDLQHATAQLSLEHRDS
# Outline: as §1
# ETV3L = molecular target: T7, ETV3L (Homo sapiens, UniProt Q6ZN32 1-361); conditions: protein: recombinant; tags: N-terminal GST; dsDNA, one strand shown
# T7 sequence: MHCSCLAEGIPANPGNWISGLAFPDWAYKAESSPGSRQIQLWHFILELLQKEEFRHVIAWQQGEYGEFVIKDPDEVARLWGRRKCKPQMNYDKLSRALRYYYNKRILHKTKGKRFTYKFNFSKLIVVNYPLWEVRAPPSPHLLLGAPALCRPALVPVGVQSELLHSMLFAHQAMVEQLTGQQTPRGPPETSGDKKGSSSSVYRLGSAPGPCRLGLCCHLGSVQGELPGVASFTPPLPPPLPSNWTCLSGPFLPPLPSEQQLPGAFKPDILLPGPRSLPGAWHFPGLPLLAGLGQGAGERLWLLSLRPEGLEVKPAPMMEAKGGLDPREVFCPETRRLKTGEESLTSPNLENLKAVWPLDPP
# Outline: as §1
# ETS2 = molecular target: T8, ETS2 (Homo sapiens, UniProt P15036 1-469); conditions: protein: recombinant; tags: N-terminal GST; dsDNA, one strand shown
# T8 sequence: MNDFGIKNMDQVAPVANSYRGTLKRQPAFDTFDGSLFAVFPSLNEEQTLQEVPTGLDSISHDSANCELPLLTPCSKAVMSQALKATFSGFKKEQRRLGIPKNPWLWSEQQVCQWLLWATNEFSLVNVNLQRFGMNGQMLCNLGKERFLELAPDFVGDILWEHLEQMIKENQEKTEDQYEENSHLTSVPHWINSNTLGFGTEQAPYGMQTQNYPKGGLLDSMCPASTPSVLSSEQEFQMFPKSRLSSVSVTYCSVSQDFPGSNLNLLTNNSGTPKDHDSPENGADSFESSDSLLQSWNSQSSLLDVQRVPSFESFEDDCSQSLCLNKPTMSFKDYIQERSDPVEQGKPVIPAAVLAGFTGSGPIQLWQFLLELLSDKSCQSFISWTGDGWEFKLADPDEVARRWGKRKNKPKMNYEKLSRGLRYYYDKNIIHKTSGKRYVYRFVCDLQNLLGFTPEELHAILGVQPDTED
# Outline: as §1
# SPDEF = molecular target: T9, SPDEF (Homo sapiens, UniProt O95238 1-335); conditions: protein: recombinant; tags: N-terminal GST; dsDNA, one strand shown
# T9 sequence: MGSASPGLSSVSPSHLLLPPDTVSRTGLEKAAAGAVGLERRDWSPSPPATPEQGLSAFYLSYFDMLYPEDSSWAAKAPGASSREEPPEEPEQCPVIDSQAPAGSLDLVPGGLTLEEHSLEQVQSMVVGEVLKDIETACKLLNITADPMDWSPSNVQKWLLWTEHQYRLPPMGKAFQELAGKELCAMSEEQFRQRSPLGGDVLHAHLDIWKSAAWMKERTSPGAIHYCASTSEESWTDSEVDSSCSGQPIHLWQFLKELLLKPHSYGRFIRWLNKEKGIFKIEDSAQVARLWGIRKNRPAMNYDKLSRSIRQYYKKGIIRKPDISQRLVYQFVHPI
# Outline: as §1
# ETV7 = molecular target: T10, ETV7 (Homo sapiens, UniProt Q9Y603 1-341); conditions: protein: recombinant; tags: N-terminal GST; dsDNA, one strand shown
# T10 sequence: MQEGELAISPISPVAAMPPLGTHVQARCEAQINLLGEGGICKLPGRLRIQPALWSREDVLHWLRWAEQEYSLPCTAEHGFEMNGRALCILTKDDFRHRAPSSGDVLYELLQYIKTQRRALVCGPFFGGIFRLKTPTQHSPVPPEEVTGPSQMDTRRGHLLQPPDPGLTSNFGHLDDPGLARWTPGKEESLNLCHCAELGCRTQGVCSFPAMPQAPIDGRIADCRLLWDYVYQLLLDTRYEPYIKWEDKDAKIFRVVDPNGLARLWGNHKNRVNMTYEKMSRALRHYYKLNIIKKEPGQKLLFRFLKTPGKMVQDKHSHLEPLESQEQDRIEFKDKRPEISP
# Outline: as §1
# ELF5 = molecular target: T11, ELF5 (Homo sapiens, UniProt Q9UKW6-2 1-255); conditions: protein: recombinant; tags: N-terminal GST; dsDNA, one strand shown
# T11 sequence: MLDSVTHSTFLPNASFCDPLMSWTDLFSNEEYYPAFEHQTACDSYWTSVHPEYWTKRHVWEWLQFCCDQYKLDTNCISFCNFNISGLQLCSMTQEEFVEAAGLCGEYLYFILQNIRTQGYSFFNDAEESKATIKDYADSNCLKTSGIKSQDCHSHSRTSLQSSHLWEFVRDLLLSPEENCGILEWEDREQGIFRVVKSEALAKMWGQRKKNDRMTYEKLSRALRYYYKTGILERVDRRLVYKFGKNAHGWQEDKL
# Outline: as §1
# ETV3 = molecular target: T12, ETV3 (Homo sapiens, UniProt P41162-2 1-143); conditions: protein: recombinant; tags: N-terminal GST; dsDNA, one strand shown
# T12 sequence: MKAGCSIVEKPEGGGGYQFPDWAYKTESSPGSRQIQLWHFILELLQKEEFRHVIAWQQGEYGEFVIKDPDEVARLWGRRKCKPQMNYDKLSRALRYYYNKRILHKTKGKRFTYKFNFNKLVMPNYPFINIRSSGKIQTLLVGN
# Outline: as §1
# ETV6 = ETV6 (Homo sapiens, UniProt P41212 1-452); conditions: protein: recombinant; tags: N-terminal GST; dsDNA, one strand shown
# Outline: as §1
# ETV5, sequence (P41161 whole entry): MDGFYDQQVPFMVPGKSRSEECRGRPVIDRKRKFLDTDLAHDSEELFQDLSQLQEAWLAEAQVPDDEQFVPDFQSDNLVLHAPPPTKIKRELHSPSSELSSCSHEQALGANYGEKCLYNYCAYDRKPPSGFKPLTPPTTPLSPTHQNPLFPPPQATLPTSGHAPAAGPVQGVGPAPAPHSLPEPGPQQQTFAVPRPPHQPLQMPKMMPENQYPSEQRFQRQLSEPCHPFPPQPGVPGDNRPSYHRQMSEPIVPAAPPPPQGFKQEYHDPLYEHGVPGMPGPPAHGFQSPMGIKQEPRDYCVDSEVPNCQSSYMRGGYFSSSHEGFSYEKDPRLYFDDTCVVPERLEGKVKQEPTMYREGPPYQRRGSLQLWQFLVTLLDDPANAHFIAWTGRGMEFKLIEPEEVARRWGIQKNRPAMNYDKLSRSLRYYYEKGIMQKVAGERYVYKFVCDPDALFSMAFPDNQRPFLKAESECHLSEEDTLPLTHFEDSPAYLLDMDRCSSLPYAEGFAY
# CRX, sequence (O43186 whole entry): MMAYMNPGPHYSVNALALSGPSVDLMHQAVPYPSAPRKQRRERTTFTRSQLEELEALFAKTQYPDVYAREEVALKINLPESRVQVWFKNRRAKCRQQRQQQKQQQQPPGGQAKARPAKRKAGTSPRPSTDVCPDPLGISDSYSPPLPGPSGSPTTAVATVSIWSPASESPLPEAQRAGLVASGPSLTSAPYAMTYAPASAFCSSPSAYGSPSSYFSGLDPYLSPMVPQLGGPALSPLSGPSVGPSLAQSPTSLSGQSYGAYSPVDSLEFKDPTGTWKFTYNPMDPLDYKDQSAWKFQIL
# HSF1, sequence (Q00613 whole entry): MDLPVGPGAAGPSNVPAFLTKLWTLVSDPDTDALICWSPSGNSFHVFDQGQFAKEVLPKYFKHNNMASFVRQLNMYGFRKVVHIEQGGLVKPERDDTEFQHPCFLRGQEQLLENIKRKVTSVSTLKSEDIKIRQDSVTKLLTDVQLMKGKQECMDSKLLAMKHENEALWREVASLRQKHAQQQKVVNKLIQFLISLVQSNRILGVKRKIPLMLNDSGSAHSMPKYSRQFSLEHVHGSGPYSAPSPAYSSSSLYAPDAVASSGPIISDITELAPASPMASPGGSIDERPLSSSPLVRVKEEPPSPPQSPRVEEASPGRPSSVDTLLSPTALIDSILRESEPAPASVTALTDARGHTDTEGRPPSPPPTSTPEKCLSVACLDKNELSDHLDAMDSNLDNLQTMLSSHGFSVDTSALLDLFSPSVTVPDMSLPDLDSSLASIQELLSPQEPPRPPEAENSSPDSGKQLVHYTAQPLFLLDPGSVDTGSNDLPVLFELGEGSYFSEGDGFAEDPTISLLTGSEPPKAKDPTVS
# ETV6, sequence (P41212 whole entry): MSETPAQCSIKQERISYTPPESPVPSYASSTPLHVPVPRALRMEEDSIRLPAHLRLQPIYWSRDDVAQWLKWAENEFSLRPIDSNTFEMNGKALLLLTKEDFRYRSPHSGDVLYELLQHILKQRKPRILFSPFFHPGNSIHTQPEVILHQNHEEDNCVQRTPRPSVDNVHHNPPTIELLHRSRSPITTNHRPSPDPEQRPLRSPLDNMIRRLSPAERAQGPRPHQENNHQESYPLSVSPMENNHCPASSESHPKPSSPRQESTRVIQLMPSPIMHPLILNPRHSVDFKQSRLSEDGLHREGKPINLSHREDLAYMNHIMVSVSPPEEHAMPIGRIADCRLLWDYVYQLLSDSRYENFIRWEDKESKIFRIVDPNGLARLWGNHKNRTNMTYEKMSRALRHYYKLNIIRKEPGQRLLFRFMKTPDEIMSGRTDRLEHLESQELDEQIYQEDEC
# ETV1, sequence (P50549 whole entry): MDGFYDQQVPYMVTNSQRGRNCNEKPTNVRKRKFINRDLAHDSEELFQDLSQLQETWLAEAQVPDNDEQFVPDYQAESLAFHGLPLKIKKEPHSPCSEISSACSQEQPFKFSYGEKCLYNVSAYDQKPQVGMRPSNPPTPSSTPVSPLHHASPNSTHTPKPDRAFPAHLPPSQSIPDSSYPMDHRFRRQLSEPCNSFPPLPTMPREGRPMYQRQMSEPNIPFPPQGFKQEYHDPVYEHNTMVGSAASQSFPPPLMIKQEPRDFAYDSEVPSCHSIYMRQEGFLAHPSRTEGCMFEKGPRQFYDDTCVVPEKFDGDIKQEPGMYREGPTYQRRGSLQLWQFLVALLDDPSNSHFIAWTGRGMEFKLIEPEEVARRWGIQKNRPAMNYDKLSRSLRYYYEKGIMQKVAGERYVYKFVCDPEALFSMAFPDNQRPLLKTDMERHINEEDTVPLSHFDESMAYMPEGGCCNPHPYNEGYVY
# ELF4, sequence (Q99607 whole entry): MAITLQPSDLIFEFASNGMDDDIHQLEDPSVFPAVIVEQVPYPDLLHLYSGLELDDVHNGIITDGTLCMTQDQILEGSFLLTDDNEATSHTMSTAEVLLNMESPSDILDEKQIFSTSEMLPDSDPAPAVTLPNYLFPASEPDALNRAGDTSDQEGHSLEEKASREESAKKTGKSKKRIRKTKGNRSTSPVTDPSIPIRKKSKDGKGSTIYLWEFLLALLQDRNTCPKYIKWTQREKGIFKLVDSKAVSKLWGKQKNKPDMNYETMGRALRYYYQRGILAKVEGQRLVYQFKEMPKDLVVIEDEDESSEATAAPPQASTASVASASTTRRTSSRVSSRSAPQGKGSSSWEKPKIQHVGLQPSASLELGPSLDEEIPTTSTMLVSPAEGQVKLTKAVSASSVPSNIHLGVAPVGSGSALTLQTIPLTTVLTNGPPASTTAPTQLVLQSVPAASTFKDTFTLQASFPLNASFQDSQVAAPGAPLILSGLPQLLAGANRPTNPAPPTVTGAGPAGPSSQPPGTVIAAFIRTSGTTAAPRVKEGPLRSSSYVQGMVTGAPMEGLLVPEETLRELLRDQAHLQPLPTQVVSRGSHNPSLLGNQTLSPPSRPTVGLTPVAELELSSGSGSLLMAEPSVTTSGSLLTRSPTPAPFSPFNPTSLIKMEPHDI
sequence,measurement,setting,value
AAATTC,binding signal,FEV,"1.26 fold enrichment (6-mer frequency, TF over GST control)"
same,binding signal,ETV5,"1.38 fold enrichment (6-mer frequency, TF over GST control)"
same,binding signal,HSF1,"1.95 fold enrichment (6-mer frequency, TF over GST control)"
same,binding signal,SPIC,"1.34 fold enrichment (6-mer frequency, TF over GST control)"
same,binding signal,ELF4,"1.32 fold enrichment (6-mer frequency, TF over GST control)"
same,binding signal,ELK4,"1.15 fold enrichment (6-mer frequency, TF over GST control)"
same,binding signal,ETV2,"1.26 fold enrichment (6-mer frequency, TF over GST control)"
same,binding signal,ELF3,"1.35 fold enrichment (6-mer frequency, TF over GST control)"
same,binding signal,CRX,"1.51 fold enrichment (6-mer frequency, TF over GST control)"
same,binding signal,ETV1,"1.3 fold enrichment (6-mer frequency, TF over GST control)"
same,binding signal,ERF,"1.29 fold enrichment (6-mer frequency, TF over GST control)"
same,binding signal,ETV3L,"1.43 fold enrichment (6-mer frequency, TF over GST control)"
same,binding signal,ETS2,"1.33 fold enrichment (6-mer frequency, TF over GST control)"
same,binding signal,SPDEF,"1.34 fold enrichment (6-mer frequency, TF over GST control)"
same,binding signal,ETV7,"1.28 fold enrichment (6-mer frequency, TF over GST control)"
same,binding signal,ELF5,"1.4 fold enrichment (6-mer frequency, TF over GST control)"
same,binding signal,ETV3,"1.3 fold enrichment (6-mer frequency, TF over GST control)"
same,binding signal,ETV6,"1.31 fold enrichment (6-mer frequency, TF over GST control)"
